# Screening data: PubChem BioAssay, National Center for Advancing Translational Sciences (NCATS)
# A selection: hits, their analogues and other compounds. The true share with any hit is near 0.75%.
# TCR act: T cell receptor activation; primary human leukocytes, anti-CD3, IL-2 HTRF, 48 h; Potency, µM (top dose mostly 9.22 µM), without a hit: at the top dose activation of IL-2 secretion, actives largely listed as activators; 330,000 tested, under 10 active; note: % of control where 0% means no effect
#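 Primary human leukocytes were stimulated with a-CD3 beads plus compounds for 48 hr without co-stimulation; secreted IL-2 was quantified by HTRF using a-IL-2-K (europium cryptate) and a-IL-2-d2, excited at 320nm with acceptor emission read at 665nm.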
# uPA generation: inhibitors of cell surface uPA generation; cell surface uPA generation assay, qHTS; Potency, µM (doses to about 38.3 µM), for the others: top-dose activity change, negative = inhibition, usual class: inhibitors; 0.31% of 330,000 active; AID 540303; active = well fitted inhibition curve with a large enough effect; inconclusive = small, poorly fitted or top-dose-only effect; inactive = no such curve, though single readings can be large or run the other way; tested in mouse RAW 264.7 cells; note: potency is the fitted concentration of half-maximal effect; % is set by controls: 0 for no effect and ±100 for the full control effect; nearly all actives have a fitted effect of over 55% in size
# TSHR antag: blocks TSH signaling through the human TSH receptor; activity change, negative = inhibition, % at 11.5 µM; 0.2% of 330,000 active; P16473; AID 504810; TSHR-expressing cells, TSH-stimulated cAMP HTRF, 2 h; hits give low values;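 active = activity change below a set negative limit, meaning inhibition stronger than a set level, cut at about -70% in these data; inconclusive = activity change between two set negative limits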; note: % is set by controls: 0 for no effect and ±100 for the full control effect
# Target sequence (P16473 whole entry, looked up): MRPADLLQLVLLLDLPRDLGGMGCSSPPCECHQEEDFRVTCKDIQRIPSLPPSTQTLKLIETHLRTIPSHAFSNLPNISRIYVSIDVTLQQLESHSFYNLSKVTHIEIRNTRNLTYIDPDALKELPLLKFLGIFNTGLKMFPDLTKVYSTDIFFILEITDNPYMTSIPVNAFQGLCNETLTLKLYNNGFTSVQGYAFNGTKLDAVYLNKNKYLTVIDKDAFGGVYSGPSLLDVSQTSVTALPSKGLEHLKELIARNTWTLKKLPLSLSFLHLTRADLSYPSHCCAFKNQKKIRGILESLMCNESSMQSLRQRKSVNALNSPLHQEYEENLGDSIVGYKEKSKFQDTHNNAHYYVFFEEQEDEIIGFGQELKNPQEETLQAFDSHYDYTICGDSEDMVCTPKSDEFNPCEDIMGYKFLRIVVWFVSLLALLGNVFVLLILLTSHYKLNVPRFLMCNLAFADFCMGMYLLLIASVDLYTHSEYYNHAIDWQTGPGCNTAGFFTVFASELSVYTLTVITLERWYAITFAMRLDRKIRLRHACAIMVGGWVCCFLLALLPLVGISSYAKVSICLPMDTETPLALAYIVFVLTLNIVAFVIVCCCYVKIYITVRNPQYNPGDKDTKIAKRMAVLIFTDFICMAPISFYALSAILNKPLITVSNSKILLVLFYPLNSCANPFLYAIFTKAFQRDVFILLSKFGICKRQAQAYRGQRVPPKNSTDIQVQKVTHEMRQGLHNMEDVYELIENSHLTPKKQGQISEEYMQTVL
#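 Competitive HTRF cAMP read-out (cryptate anti-cAMP antibody, cAMP-d2; 30 min, room temperature) in freshly harvested TSHR cells. Compounds added before TSH at EC80 (4nM final), followed by 2 hours' incubation at 37 deg C.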
# PKM2 activator: activators of human pyruvate kinase M2 | P14618 | purified PKM2, Kinase-Glo ATP luminescence, activation; response scale: 0% is enzyme alone, no compound | Potency, µM (doses to about 57.5 µM), inactives show at the top dose activation, hits mostly activators | 0.34% of 260,000 active; note: potency is the fitted concentration of half-maximal effect; % is set by controls: 0 for no effect and ±100 for the full control effect; nearly all actives have a fitted effect of over 55% in size
#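 ATP formation by purified human PK-M2, quantified via coupled luciferase luminescence after 1 h at room temperature with 0.1 mM ADP and 0.5 mM PEP final.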
# An asterisk follows results filed as active; ? = inconclusive; · = not tested or not shown; [ ] = remark or other dose. Unless noted, calls come from the whole dose curve; as a rule, active = well fitted curve in the direction sought with a large enough effect; inconclusive = small, poorly fitted or top-dose-only effect, or another doubt; inactive = no such curve, though single readings can be large; an effect the other way counts as inactive or inconclusive.
SMILES,TCR act,uPA generation,TSHR antag,PKM2 activator
CCC1C=CC=CC[C@H](C)[C@@H](O)[C@](C)(O)C(=O)[C@@H](C)[C@H](O)[C@@H](C)C(=O)[C@H](C)[C@@H](O)[C@H](C)C=CC(=O)OC2[C@@H](C)C(CC1)OC1(CC[C@@H](C)C(C[C@H](C)O)O1)[C@@H]2C (stereo partly drawn),·,·,-80*,·
COc1cccc(-c2sc3ccccc3c2-c2ccc(OCCN(C)C)cc2)c1,2%,?,0,·
C[C@@H]1O[C@@H](O[C@@H]2C=C3CC[C@@H]4C(CC[C@]5(C)[C@@H](c6ccc(=O)oc6)CC[C@]45O)[C@@]3(C)CC2)[C@H](O)[C@H](O)[C@H]1O (stereo partly drawn),1%,-6%,-78*,·
CCN(CC)S(=O)(=O)c1ccc(NN=C(C#N)C#N)cc1,5%[46.1 µM],-4%,-70*,29%
CCSc1ccc([C@@H]2[C@@H]3C(=O)N(C)C(=O)[C@@H]3[C@]3(C(=O)OC)CCCCN23)cc1,-9%,5%,103,·
COc1ccc(NC(=O)c2cccs2)cc1C(=O)N1CCN(c2ccccc2)CC1,3%,?,-8,0%
Cc1ccc(S(=O)(=O)NP(=O)(Oc2ccccc2)Oc2ccccc2)cc1,8%,-6%,-6,-1%
C[C@@H]1O[C@@H](O[C@@H]2C=C3CCC4C(CC[C@]5(C)[C@@H](c6ccc(=O)oc6)CC[C@]45O)[C@@]3(C)CC2)[C@H](O)[C@H](O)[C@H]1O (stereo partly drawn),1%,-21%,-74*,·
O=C1NC(=O)N(c2cccc(Cl)c2)C(=O)/C1=C\c1ccc(Sc2nc3ccccc3[nH]2)o1,1%[46.1 µM],-6%,-6,19%
c1ccc2c(CNC3CCCCC3)c[nH]c2c1,0%,·,-1,-9%
O=C1NC(=O)N(c2ccc3c(c2)OCO3)C(=O)/C1=C/c1ccc(N2CCCCC2)o1,0%,3%,-3,5%
C/C(=N\NC(=O)c1cc(-c2cccnc2)nc2ccccc12)c1ccc(O)cc1O,5%[46.1 µM],11µM*,-11,-3%
CN(C1=C(NC(=O)c2ccccc2)C(=O)c2ccccc2C1=O)C1CCS(=O)(=O)C1 (stereo not drawn),8%[46.1 µM],10µM*,19,1%
CC(C)=CCC/C(C)=C/CNC(=O)C[C@H]1C[C@H](C(=O)N(C(C)C)C(C)C)[C@@]2(C)c3[nH]c4cc(-c5ccco5)ccc4c3CCN2C1=O,-2%[46.1 µM],?,-17,·
Cc1cccc(-n2ncc3c(NCc4cccnc4)ncnc32)c1,0%,?,2,-6%
Cc1cc(C)c2sc(NC(=O)c3ccc([N+](=O)[O-])o3)nc2c1,-3%,?,-49,-18%
C/C=C(\C)C(=O)N[C@@H](c1ccccc1)[C@@H](O)C(=O)O[C@H]1C[C@@]2(O)[C@@H](OC(=O)c3ccccc3)C3[C@](C)(C(=O)[C@H](O)C(=C1C)C2(C)C)[C@@H](O)C[C@H]1OC[C@@]31OC(C)=O (stereo partly drawn),1%,0.71µM*,9,0%
COc1ccc(N2C(=O)/C(=C/C=C/c3ccccc3[N+](=O)[O-])C(=O)NC2=S)cc1,-5%,0%,5,20µM*
O=C(N[C@H]1C/C=C\C[C@H](CC(=O)N(CCO)Cc2ccccc2)C(=O)NC[C@H](c2ccccc2)OC1=O)OCC1c2ccccc2-c2ccccc21,5%,-25%,-11,·
O=C1CC(c2cccc(Br)c2)c2cc3c(cc2N1)CCC3 (stereo not drawn),-3%,?,1,-14%
NC(=O)[C@H]1CC2(CC(c3cccc(NC(=O)COc4ccc(Cl)cc4)c3)=NO2)CN1C(=O)Cc1ccc([N+](=O)[O-])cc1 (stereo partly drawn),11%,?,-5,-1%
Cc1ccc(S(=O)(=O)Nc2cccc3c2O[C@H](CN(C)C(=O)Nc2cccc4ccccc24)[C@H](C)CN([C@H](C)CO)C3=O)cc1,3%,?,1,·
COc1ccc(N2C(=O)/C(=C/c3cccs3)C(=O)NC2=S)cc1,-3%,-1%,-6,14µM*
COc1cc(N2C(=O)CC(=O)NC2=O)cc(OC)c1OC,·,-12%,-130*,8%
C[C@@H]1C[C@@H]([C@H](O)CC2CC(=O)NC(=O)C2)C(=O)[C@@H](C)C1,-1%,0.5µM*,10,·
SMILES,TCR act,uPA generation,TSHR antag,PKM2 activator
COc1cc(OC)c2c(-c3cccc(-c4ccc(N(C)C)cc4)c3)cc(=O)oc2c1,-3%[46.1 µM],1µM*,-2,·
Cc1cc(C)c(CN2CCN(C(=O)Cn3cnc4c(NCc5ccccc5)ncnc43)CC2)c(C)c1,-7%[46.1 µM],?,-34,·
Nc1c(C(=O)Nc2ccc3c(c2)OCCO3)nnn1CCc1ccccc1,1%,7.9µM*,-7,-6%
O=C(NC1(Cc2ccccc2)CCN(Cc2ccc(-c3ccccc3)cc2)C1=O)c1ccccc1 (stereo not drawn),4%,?,-21,·
Oc1ccccc1/C=N/NP(=S)(c1ccccc1)c1ccccc1,5%,5%,19,-4%
O=C1CN=C(c2ccccc2)c2c(sc3c2CCCC3)N1,-6%,4.5µM*,-7,2%
Nc1cccc(-c2nc3ccc(C(=O)c4ccccc4)cc3[nH]2)c1,·,2µM*,-7,-1%
CN1CCN(c2ccc(CNS(=O)(=O)Cc3cccc(C(F)(F)F)c3)cc2)CC1,-8%,?,2,-2%
CC(=NCCc1ccccc1)c1c(O)[nH]c(=O)[nH]c1=O,-4%,-3%,26,28µM*
COC(=O)C1=C(c2ccc(-c3ccccc3)c(F)c2)C[C@@H]2CC[C@H]1N2C(=O)NCCCOC(C)C,-2%,13%,-83*,·
CC(C)C[C@@H](C(=O)NC1CCN(Cc2ccccc2)CC1)N1C(=O)N2CCc3c([nH]c4ccccc34)[C@@]2(C)C1=O,4%,?,1,-1%
CN(CCc1ccccc1)Cc1c[nH]c2ccccc12,3%,2.2µM*,-10,0%
CC1=CC2/C=C(\C)CCC(O)C(O)/C=C/C(=O)C23C(=O)NC(CC(C)C)C3C1C (stereo not drawn),3%,1µM*,?,2%
C[C@@H]1O[C@@H](O[C@H]2C[C@@H](O)[C@]3(CO)[C@H]4[C@H](O)C[C@]5(C)[C@@H](C6COC(=O)C6)CC[C@]5(O)[C@@H]4CC[C@]3(O)C2)[C@H](O)[C@H](O)[C@H]1O (stereo partly drawn),-2%,3%,?,-9%
C=CCC[C@H](Cc1ccc(F)cc1)C(=O)OC[C@@H](Cc1c[nH]c2ccccc12)NC(=O)[C@H](CC=C)CC(=O)N(CCO)Cc1ccccc1,11%,?,-13,·
C/C=C(\C)C(=O)N[C@@H](c1ccccc1)[C@@H](O)C(=O)O[C@H]1C[C@@]2(O)[C@@H](OC(=O)c3ccccc3)C3[C@](C)(C(=O)[C@H](OC(C)=O)C(=C1C)C2(C)C)[C@@H](O)C[C@H]1OC[C@@]31OC(C)=O (stereo partly drawn),-7%,-63%,-1,-1%
COC(=O)C1=C(c2ccc3ccccc3c2)C[C@@H]2CC[C@H]1N2C(=O)NCc1ccc(C(F)(F)F)cc1,0%,11µM*,-8,·
O=C1NC(=O)N(c2ccc3c(c2)OCO3)C(=O)/C1=C\c1ccc(-c2ccccc2C(=O)O)o1,9%,1%,-4,25µM*
O=C1NC(=O)N(c2ccccc2)C(=O)/C1=C/c1ccc(Sc2ccccc2)o1,6%,·,29,28µM*
